Measurements published in PMC4336329 (PLoS ONE, 2015).
Out of some 310,000 compounds screened, about 14,000 (4.5%) showed an effect of 50% or more. The effect is printed as a negative number. Only a selection was taken, and strong results are over-represented in it overall.

Each molecule was assayed against human ether-à-go-go-related gene (hERG) potassium channel (human, UniProt Q12809) (assay: primary screen, population patch clamp on CHO cells stably expressing hERG; higher = less effect of the substance).
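Also: peak tail current of the secondary pulse compared with the same well before compound.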

Sequence of human ether-à-go-go-related gene (hERG) potassium channel (Q12809 whole entry, looked up): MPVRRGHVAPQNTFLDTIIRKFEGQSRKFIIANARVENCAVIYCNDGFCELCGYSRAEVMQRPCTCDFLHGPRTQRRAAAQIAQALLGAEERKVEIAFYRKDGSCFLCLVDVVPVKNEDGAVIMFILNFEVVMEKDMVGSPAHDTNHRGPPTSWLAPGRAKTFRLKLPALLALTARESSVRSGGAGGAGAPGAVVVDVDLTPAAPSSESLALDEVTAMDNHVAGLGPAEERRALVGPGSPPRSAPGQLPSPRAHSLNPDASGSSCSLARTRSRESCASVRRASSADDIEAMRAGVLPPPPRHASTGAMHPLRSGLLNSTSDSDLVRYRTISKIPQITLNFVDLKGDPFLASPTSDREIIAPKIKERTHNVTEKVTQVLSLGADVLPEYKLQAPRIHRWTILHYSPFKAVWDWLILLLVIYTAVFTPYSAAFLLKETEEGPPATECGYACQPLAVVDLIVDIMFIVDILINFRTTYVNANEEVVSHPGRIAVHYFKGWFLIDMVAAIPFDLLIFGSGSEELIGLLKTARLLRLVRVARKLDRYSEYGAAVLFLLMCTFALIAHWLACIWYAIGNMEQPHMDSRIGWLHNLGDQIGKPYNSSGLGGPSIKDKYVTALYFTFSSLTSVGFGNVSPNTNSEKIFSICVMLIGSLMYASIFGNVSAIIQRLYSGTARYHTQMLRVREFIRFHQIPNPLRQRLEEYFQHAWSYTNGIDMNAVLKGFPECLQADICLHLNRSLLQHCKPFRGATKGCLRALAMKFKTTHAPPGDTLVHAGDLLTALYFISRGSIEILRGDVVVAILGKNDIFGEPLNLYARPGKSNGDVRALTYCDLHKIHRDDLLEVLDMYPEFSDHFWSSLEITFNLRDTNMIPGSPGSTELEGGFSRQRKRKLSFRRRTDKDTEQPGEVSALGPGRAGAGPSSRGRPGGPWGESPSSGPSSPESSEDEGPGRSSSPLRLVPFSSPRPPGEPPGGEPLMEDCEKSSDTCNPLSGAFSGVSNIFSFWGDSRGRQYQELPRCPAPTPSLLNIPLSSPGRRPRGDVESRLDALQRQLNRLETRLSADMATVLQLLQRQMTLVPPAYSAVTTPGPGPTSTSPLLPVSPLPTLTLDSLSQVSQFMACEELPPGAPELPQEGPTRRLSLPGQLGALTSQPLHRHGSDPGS

Compound	hERG current change (%, negative = inhibition) at 10uM
Cc1ccc2nc(Br)c3c(c2c1)OC(CBr)C3 (stereo not drawn)	-33.6%
CCOc1cc(/C=N/n2cnnc2)ccc1OS(=O)(=O)c1ccc(C)cc1	-50.5%
CC(C)Sc1nnc([C@@H]2CCCN2C(=O)OC(C)(C)C)o1	14.7%
O=C(NC1CCCCC1)c1ccc2snnc2c1	12.8%
CO[C@@]1(NC(=O)C2SC(=C(C(N)=O)C(=O)O)S2)C(=O)N2C(C(=O)O)=C(CSc3nnnn3C)CS[C@@H]21 (stereo partly drawn)	13.6%
O=C(Nc1ccc(N2CCCC2)c(Cl)c1)c1ccc(Br)o1	-7.29%
O=C(c1ccc(NC2=NC3CS(=O)(=O)CC3S2)cc1)N1CCN(c2ccc([N+](=O)[O-])cc2)CC1 (stereo not drawn)	-4.75%
COC(=O)C1=C(c2ccc(F)cc2F)C[C@@H]2CC[C@H]1N2C(=O)NCc1ccc(F)cc1	-46.4%
Cn1c(CS(=O)Cc2c(Cl)cccc2Cl)nnc1SCc1c(Cl)cccc1Cl (stereo not drawn)	-45.1%
CN(CC(=O)N1CCN(c2ccc(F)cc2)CC1)S(=O)(=O)c1ccc2c(c1)c(=O)n(C)c(=O)n2C	-0.425%
CCOc1ccccc1-n1c(SCC(=O)NC(C)(C)C)nnc1-c1ccoc1C	1.75%
O=C(CSCc1ccc(Br)cc1)N1CCOCC1	3.5%
CN(CC(=O)Nc1ccc(Cl)cc1)Cc1cc(=O)n2ccsc2n1	-33.3%
C=C(C)COc1ccc(-c2[nH]ncc2Oc2ccccc2OC)c(O)c1	-55.2%
Clc1ccccc1-c1nnc(-c2ccccc2Cl)o1	-2.56%
CC1CCCCN1c1ncnc2ccccc12.Cl (stereo not drawn)	-7.46%
Cc1cc(S(=O)(=O)NCC(c2ccc(F)cc2)N2CCN(C)CC2)ccc1F (stereo not drawn)	-68.4%
CN(Cc1ccccc1)S(=O)(=O)c1ccc(NS(=O)(=O)Cc2ccccc2)cc1	0.139%
O=C(NNc1cc(Cl)ccc1Cl)c1cccs1	7.63%
O=C(NCCc1ccc(Cl)cc1)c1cc(-c2ccncc2)nc2ccccc12	4.23%
COc1ccc(OC)c(NC(=O)COC(=O)CN2C(=O)NC3(CCCC3)C2=O)c1	7.58%

Compound	hERG current change (%, negative = inhibition) at 10uM
O=C(/C(=C/c1ccc(Cl)cc1)c1nc2ccccc2[nH]1)c1cccs1	2.82%
CCOc1cc(C)c(Cl)cc1S(=O)(=O)n1nnc2ccccc21	6.52%
O=c1cccc2n1CC1CC2CN(C(c2ccccc2)c2sc3ncnn3c2O)C1 (stereo not drawn)	15.1%
COc1ccc(C(=O)c2c3ccccc3[n+]([O-])n2CCC[NH3+])cc1.O=C([O-])C(F)(F)F	-28.9%
Cc1cccc(N2CCN(C(=O)c3ccc(CS(=O)Cc4ccc(Cl)cc4)o3)CC2)c1C (stereo not drawn)	-57%
O=S(=O)(c1cccc2nsnc12)N1CCc2ccccc2C1	-34.8%
COCCCNC(=O)CCNS(=O)(=O)c1ccc(C)cc1	-1.45%
Cc1ccc(-n2nc(C)c3c(C)c(CCC(=O)NCc4ccccc4)c(C)nc32)cc1	10.5%
COc1cc2ncc(C(=O)c3ccccc3)c(N3CCN(Cc4ccccc4)CC3)c2cc1OC	-12.9%
COc1cccc(CN2CCN(Cc3nc(-c4cccs4)oc3C)CC2CCO)c1 (stereo not drawn)	-57%
Cc1c(C(=O)NCC2COc3ccccc3O2)oc2ccc(S(=O)(=O)N3CC(C)CC(C)C3)cc12 (stereo not drawn)	12.4%
COc1cccc2c1[C@@H]1CN(CCCCn3c(=O)[nH]c4c(sc5ncc(-c6ccccc6)nc54)c3=O)C[C@@H]1CO2.Cl	-67.6%
COc1ccc(-c2nnc(NC(=O)C(C)C)o2)cc1	-3.15%
Cc1ccc(N2CC(C(=O)N3CCCCCC3)CC2=O)cc1 (stereo not drawn)	11.5%
O=C(c1cc([N+](=O)[O-])cc([N+](=O)[O-])c1)N(Cc1nnc(-c2ccccc2Cl)o1)C1CC1	-36.8%
Cc1ccccc1NC(=O)COc1coc(CN2CCN(Cc3ccccc3)CC2)cc1=O	-53.3%
CCCC(NC(=O)COc1cc2c(c3oc(=O)cc(C)c13)CCC(C)(C)O2)C(=O)O (stereo not drawn)	18.4%
Cc1ccccc1NC(=S)N(Cc1cccs1)C1CCCC1	5.42%
Cc1[nH]c(C)c(S(=O)(=O)N2CCN(c3ccc(Cl)cc3)CC2)c1C(=O)N1CCCC1	-66.4%
CCN(c1ccccc1)S(=O)(=O)c1cc(NC(=O)Nc2ccccc2C#N)ccc1Cl	-34.2%
CC(C)(C)C(=O)N1CCN(CCN2C(=O)c3cccc4cccc(c34)C2=O)CC1	3.09%

Compound	hERG current change (%, negative = inhibition) at 10uM
CC(C)(C)NCc1cccn1-c1sc2c(c1C#N)CCCC2	-13.4%
O=C(NCc1ccccc1)C1CCCN(S(=O)(=O)c2cccc3nonc23)C1 (stereo not drawn)	9.65%
O=C(COc1ccccc1)Nc1nc2c(s1)CCCC2	-20.3%
CCOCCCNCc1cccc(OC)c1.O=C(O)C(=O)O	3.11%
O=C(NCc1ccccc1Cl)C1CCN(c2cnccn2)CC1	-4.12%
Cc1nc2ccc(N)cc2c(=O)n1Cc1ccc(Cl)cc1	-11.4%
CCCCN(CCCC)CCCNC(=O)C1CC(c2cc(C(F)(F)F)cc(C(F)(F)F)c2)=NO1 (stereo not drawn)	3.86%
CO/N=C/c1ccc(N2CCN(C(=O)c3ccc(F)cc3)CC2)c([N+](=O)[O-])c1	-78.3%
COCCNC(=S)Nc1cc(OC)c(NC(=O)c2ccco2)cc1OC	-3.62%
CC(C)(C)c1ccc(S(=O)(=O)n2c(CN3CCOCC3)nc3ccccc32)cc1	3.73%
COc1ccc(C(CC(=O)c2ccccc2)S(=O)(=O)c2ccc(C)cc2)cc1 (stereo not drawn)	12.8%
CC(O)CNc1nc2sc3c(c2c(=O)n1Cc1ccco1)CCCCC3 (stereo not drawn)	4.61%
COc1ccc(CCN(C)C2CC(=O)N(c3ccccc3)C2=O)cc1OC (stereo not drawn)	-5.77%
COc1ccc(S(=O)(=O)N2CCCN(CCC(=O)Nc3cccc(C(F)(F)F)c3)CC2)cc1	-69.6%
Cc1cc(=O)oc2c(C)c(OC(C)C(=O)NC3CCN(Cc4ccccc4)CC3)ccc12 (stereo not drawn)	-48.1%
Cc1nnc(NC(=O)c2csc3c2CCC(C)C3)s1 (stereo not drawn)	13.9%
CCc1c(C)nc(N)n2c(SCC(=O)Nc3ccccc3)nnc12	12.5%
O=C(COc1ccc(Br)cc1)Nc1ccc([N+](=O)[O-])cn1	-19.7%
Cc1ccc(S(=O)(=O)N(Cc2cccc(Cl)c2)C(=O)N2CCN(C)CC2)cc1	9.85%
CCC(C)(C)C1CCC2(CC1)NC(=O)N(CC(=O)NCCc1c[nH]c3ccccc13)C2=O (stereo not drawn)	-20.3%
COc1ccc(CN2CCC(C(=O)c3ccc(F)cc3)CC2)cc1	-78.4%

Compound	hERG current change (%, negative = inhibition) at 10uM
COc1cc(/C=N/NC(=O)c2cc(-c3ccccc3)nc3ccccc23)ccc1O	6.54%
O=C(CN(c1ccccc1)S(=O)(=O)c1ccccc1[N+](=O)[O-])Nc1ccccc1C(=O)N1CCOCC1	3.76%
COCC1CCCN(C(=O)c2ccc3oc(Cc4ccc(Cl)cc4)nc3c2)C1 (stereo not drawn)	-24.7%
CN(Cc1cccc(Cl)c1Cl)c1ccc(S(=O)(=O)N2CCCCC2)cc1[N+](=O)[O-]	5.82%
CCCCCCC/C=N/Nc1nnc(Cc2ccccc2)c(=O)[nH]1	33.2%
CCOC(=O)C1CCN(C(=O)COc2ccc(Br)cc2)CC1	-32.1%
COc1ccc(OC)c(NC(=O)CCN2CCN(Cc3ccccc3)CC2)c1.Cl	-32.9%
CCn1ccnc1CN1CCC(CO)(CCOc2ccccc2)CC1	-8.02%
Cc1ccc(S(=O)(=O)CCC(=O)N(Cc2nnc(-c3ccc(Cl)cc3)o2)C2CC2)cc1	-12.7%
COCCCNCCOc1ccc(C(C)(C)c2ccccc2)cc1.O=C(O)C(=O)O	-54.5%
CCOc1ccccc1NC(=O)Nc1cc(S(=O)(=O)N(C)C)ccc1C	15%
Cc1ccc2c(c1)sc1nc(=O)n(-c3ccc(Cl)cc3)c(=O)n12	6.6%
O=C(Cn1ncc2c3ccccc3n(Cc3ccc(F)cc3)c2c1=O)N1CCC2(CC1)OCCO2	-67.2%
COc1ccc2c(c1)O[C@@]1(CCCC[C@@H]1C)CC2=O	-1.09%
CCN(CC)CCNCc1ccc(-c2ccc(Cl)cc2)o1.Cl	-72.8%
O=C(CN1CCN(c2ccccn2)CC1)Nc1ccc([N+](=O)[O-])cc1C(=O)Nc1ccccc1F	-34.7%
COc1ccccc1C1CC(c2ccccc2)=NN1C(=O)c1ccccc1 (stereo not drawn)	11.9%
NC(=O)CCCn1c(C(=O)c2ccc(Cl)cc2)c2ccc(C(F)(F)F)cc2[n+]1[O-]	-77.9%
CN(c1cccc2cccnc12)S(=O)(=O)c1ccccc1	-8.43%
Cc1nn(C)c(C(=O)NNC(=S)NCc2ccco2)c1Cl	7.69%
CC1CCN(CC(O)CN2c3ccccc3Sc3ccccc32)CC1 (stereo not drawn)	-59.2%
